Data reported in ChEMBL document CHEMBL2218924, “A broad activity screen in support of a chemogenomic map for kinase signalling research and drug discovery” (Biochem J, 2013).

Columns and labels:
[1] = target: T1, cGMP-dependent protein kinase 1 (Homo sapiens) (UniProt Q13976); settings: at 1 µM
T1 sequence (whole entry): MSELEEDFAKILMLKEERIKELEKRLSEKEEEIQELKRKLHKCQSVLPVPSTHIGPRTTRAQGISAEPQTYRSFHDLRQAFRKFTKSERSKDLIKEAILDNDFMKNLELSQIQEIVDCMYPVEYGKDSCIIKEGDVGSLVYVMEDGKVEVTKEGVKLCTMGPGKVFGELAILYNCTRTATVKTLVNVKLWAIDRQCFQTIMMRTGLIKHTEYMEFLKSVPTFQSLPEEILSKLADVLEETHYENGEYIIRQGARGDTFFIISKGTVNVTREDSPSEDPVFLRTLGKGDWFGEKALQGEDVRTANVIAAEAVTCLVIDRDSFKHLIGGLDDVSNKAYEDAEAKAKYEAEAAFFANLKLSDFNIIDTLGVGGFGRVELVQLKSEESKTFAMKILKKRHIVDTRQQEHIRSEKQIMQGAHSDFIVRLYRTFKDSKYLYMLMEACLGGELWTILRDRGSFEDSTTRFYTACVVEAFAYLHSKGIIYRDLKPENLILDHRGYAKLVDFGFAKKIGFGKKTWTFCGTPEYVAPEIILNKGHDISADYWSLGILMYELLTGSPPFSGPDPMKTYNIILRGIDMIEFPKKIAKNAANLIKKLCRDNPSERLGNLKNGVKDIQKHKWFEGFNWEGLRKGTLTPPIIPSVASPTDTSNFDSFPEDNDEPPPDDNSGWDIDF

[2] = target: T1, cGMP-dependent protein kinase 1 (Homo sapiens); settings: at 10 µM
[3] = target: T1, cGMP-dependent protein kinase 1 (Homo sapiens); settings: at 1 µM; remark: listed apart in the source
[4] = target: T1, cGMP-dependent protein kinase 1 (Homo sapiens); settings: at 10 µM; remark: listed apart in the source
[5] = target: Serine/threonine-protein kinase N2 (Homo sapiens) (UniProt Q16513); settings: at 1 µM
[6] = target: Serine/threonine-protein kinase N2 (Homo sapiens) (UniProt Q16513); settings: at 10 µM
[7] = target: Serine/threonine-protein kinase pim-2 (Homo sapiens) (UniProt Q9P1W9); settings: at 1 µM
[8] = target: Serine/threonine-protein kinase pim-2 (Homo sapiens) (UniProt Q9P1W9); settings: at 10 µM
[9] = target: T2, MAP kinase-activated protein kinase 5 (Homo sapiens) (UniProt Q8IW41); settings: at 1 µM
T2 sequence (whole entry): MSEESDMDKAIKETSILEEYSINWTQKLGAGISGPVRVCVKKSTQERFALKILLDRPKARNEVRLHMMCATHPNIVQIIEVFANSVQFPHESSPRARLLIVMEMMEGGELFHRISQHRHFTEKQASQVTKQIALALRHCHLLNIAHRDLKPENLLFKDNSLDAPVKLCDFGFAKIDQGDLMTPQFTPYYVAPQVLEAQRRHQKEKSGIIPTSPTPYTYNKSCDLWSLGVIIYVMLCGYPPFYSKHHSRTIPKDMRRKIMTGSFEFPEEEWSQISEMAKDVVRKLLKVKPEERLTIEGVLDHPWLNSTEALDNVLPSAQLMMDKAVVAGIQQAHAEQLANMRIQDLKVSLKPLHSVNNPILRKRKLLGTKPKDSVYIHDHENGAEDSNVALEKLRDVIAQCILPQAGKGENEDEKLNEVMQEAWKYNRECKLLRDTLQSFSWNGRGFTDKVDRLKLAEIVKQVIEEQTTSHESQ

[10] = target: T2, MAP kinase-activated protein kinase 5 (Homo sapiens); settings: at 10 µM
[11] = target: Tyrosine-protein kinase FRK (Homo sapiens) (UniProt P42685); settings: at 1 µM
[12] = target: Tyrosine-protein kinase FRK (Homo sapiens) (UniProt P42685); settings: at 10 µM
[13] = target: T3, Phosphorylase b kinase gamma catalytic chain, liver/testis isoform (Homo sapiens) (UniProt P15735); settings: at 1 µM
T3 sequence (whole entry): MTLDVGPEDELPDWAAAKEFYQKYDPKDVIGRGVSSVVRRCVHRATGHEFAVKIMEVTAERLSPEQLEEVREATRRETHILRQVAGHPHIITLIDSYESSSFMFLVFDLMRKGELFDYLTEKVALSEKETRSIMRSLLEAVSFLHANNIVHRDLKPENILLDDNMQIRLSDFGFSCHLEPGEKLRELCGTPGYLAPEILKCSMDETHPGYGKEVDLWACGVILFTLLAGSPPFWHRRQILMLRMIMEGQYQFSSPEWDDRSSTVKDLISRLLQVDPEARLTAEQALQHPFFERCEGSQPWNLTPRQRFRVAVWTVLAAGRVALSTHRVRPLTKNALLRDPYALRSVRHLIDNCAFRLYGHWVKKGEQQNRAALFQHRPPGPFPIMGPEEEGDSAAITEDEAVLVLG

[14] = target: T3, Phosphorylase b kinase gamma catalytic chain, liver/testis isoform (Homo sapiens); settings: at 10 µM
[15] = target: Serine/threonine-protein kinase pim-1 (Homo sapiens) (UniProt P11309); settings: at 1 µM
[16] = target: Serine/threonine-protein kinase pim-1 (Homo sapiens) (UniProt P11309); settings: at 10 µM
[17] = target: Serine/threonine-protein kinase pim-3 (Homo sapiens) (UniProt Q86V86); settings: at 1 µM
[18] = target: Serine/threonine-protein kinase pim-3 (Homo sapiens) (UniProt Q86V86); settings: at 10 µM
[19] = target: Serine/threonine-protein kinase PLK1 (Homo sapiens) (UniProt P53350); settings: at 1 µM
[20] = target: Serine/threonine-protein kinase PLK1 (Homo sapiens) (UniProt P53350); settings: at 10 µM

Chain of Serine/threonine-protein kinase N2 (Homo sapiens) (Q16513 whole entry, looked up): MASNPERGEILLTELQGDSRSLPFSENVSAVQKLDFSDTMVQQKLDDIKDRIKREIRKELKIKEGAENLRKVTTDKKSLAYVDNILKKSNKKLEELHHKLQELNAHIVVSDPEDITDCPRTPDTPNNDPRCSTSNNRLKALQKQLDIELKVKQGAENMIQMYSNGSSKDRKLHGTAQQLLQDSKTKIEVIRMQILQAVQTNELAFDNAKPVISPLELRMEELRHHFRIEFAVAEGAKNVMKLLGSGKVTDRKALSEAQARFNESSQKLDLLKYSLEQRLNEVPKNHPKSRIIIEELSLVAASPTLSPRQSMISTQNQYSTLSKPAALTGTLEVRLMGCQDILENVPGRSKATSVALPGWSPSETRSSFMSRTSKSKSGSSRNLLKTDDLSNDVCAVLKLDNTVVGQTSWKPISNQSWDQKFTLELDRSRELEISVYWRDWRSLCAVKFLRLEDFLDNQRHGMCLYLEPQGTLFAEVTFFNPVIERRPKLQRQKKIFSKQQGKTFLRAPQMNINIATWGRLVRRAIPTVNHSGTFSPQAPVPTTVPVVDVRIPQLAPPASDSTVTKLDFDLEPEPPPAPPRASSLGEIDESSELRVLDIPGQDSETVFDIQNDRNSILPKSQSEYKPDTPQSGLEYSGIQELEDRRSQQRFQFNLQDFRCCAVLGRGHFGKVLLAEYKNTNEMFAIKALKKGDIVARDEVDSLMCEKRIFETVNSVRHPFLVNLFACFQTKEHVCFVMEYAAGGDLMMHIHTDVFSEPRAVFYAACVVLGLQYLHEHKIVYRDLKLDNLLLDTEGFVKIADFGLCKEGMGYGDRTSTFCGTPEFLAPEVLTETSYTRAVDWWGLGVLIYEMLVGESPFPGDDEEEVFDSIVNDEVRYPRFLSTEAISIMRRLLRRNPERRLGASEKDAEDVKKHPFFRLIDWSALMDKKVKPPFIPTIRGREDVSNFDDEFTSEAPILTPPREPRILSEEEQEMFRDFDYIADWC
Chain of Tyrosine-protein kinase FRK (Homo sapiens) (P42685 whole entry, canonical isoform): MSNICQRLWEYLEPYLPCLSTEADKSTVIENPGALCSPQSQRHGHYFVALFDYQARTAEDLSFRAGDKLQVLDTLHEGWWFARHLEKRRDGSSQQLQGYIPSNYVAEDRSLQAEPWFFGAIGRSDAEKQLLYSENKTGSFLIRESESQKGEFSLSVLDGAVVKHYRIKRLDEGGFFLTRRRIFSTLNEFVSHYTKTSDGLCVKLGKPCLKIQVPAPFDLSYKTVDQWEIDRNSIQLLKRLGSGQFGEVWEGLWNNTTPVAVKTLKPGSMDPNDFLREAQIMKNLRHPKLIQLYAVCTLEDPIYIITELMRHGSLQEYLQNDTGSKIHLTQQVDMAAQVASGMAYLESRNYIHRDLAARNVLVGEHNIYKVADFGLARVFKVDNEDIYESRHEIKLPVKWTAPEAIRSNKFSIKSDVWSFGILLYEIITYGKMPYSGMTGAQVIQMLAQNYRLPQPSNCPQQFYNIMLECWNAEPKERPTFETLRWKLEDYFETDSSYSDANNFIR
Chain of Serine/threonine-protein kinase pim-2 (Homo sapiens) (Q9P1W9 whole entry, looked up): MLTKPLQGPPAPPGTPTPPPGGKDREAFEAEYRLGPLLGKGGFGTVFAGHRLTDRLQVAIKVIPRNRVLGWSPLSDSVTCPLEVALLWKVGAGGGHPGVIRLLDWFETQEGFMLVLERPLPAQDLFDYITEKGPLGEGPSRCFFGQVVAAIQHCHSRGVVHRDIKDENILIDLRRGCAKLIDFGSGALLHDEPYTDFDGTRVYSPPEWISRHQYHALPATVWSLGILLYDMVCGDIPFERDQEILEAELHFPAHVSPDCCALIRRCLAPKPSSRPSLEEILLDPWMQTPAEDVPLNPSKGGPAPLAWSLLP
Chain of Serine/threonine-protein kinase PLK1 (Homo sapiens) (P53350 whole entry): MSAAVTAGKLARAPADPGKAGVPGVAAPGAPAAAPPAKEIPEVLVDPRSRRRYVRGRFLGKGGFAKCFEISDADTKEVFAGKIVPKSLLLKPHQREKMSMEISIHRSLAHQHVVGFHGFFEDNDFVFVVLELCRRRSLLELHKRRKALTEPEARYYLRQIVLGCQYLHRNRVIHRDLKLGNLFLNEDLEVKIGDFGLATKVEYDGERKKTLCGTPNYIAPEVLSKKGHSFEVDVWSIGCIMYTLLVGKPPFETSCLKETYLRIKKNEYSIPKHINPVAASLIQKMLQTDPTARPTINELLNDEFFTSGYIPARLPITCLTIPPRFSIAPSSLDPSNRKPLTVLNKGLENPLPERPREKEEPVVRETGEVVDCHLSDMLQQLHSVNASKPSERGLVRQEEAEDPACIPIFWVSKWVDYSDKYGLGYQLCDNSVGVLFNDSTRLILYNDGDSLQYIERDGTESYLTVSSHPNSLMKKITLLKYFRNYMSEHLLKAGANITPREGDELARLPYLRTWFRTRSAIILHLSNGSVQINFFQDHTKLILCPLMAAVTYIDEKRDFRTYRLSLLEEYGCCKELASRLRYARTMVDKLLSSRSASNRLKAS
Chain of Serine/threonine-protein kinase pim-1 (Homo sapiens) (P11309 whole entry, looked up): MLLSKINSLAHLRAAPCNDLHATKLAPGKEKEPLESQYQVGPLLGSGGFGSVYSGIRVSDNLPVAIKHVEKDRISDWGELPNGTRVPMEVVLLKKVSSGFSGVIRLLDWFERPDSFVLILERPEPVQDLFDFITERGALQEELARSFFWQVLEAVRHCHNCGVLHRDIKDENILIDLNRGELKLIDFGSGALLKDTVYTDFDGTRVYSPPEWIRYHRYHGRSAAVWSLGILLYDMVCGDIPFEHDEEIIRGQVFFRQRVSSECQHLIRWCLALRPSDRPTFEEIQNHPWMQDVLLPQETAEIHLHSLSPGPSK

Row | Compound | residual activity [1] [%] | residual activity [2] [%] | residual activity [3] [%] | residual activity [4] [%] | residual activity [5] [%] | residual activity [6] [%] | residual activity [7] [%] | residual activity [8] [%] | residual activity [9] [%] | residual activity [10] [%] | residual activity [11] [%] | residual activity [12] [%] | residual activity [13] [%] | residual activity [14] [%] | residual activity [15] [%] | residual activity [16] [%] | residual activity [17] [%] | residual activity [18] [%] | residual activity [19] [%] | residual activity [20] [%]
1 | O=C(Nc1nc2ccccc2n1CCN1CCOCC1)c1cccc([N+](=O)[O-])c1 | 100 | 101 | 83 | 88 | 78 | 115 | 100 | 78 |  |  |  |  |  |  |  |  |  |  |  | 
2 | CCCCc1c(-c2ccc(OC)cc2)[nH]c2nccnc12 |  | 116 | 107 |  | 88 | 76 | 112 | 104 | 73 | 108 | 60 | 51 | 113 | 109 | 109 | 88 | 104 | 113 | 81 | 
3 | Oc1cccc(-c2nc(N3CCOCC3)c3oc4ncccc4c3n2)c1 | 120 |  |  | 90 |  |  |  |  | 98 |  |  |  |  |  | 88 | 86 | 98 | 98 |  | 
4 | O=C1Cc2c([nH]c3ccc(Br)cc23)-c2ccccc2N1 | 98 | 97 | 83 | 74 | 60 | 26 | 100 | 79 | 97 | 70 | 68 | 40 | 120 | 89 | 75 | 56 | 83 | 79 | 76 | 75
5 | CC(C)(C)c1nc2c3ccc(F)cc3c3c(=O)[nH]ccc3c2[nH]1 | 45 | 45 | 30 | 19 | 29 | 39 |  |  | 47 | 45 | 74 | 60 | 41 | 24 |  |  |  |  |  | 
6 | O=c1cc(N2CCOCC2)oc2c1ccc1ccccc12 |  |  | 91 | 99 | 101 | 98 | 87 | 45 | 28 | 42 |  | 90 | 90 | 89 | 55 | 13 | 92 | 55 | 56 | 11
7 | COc1cc2nccc(Oc3ccc(NC(=S)NC(=O)c4ccccc4C)cc3)c2cc1OC | 97 | 97 | 69 | 66 | 90 | 88 | 97 |  | 70 | 79 | 6 | 1 | 61 | 45 | 102 | 99 | 89 | 87 | 83 | 65
8 | CCCC(=O)Oc1ccc2[nH]c(C(=O)c3cc4ccccc4[nH]3)cc2c1 | 101 | 127 | 79 | 78 | 86 | 93 |  | 98 | 72 | 44 | 92 | 85 | 95 | 96 | 101 | 121 | 93 | 96 | 86 | 58
9 | O=S(=O)(NCCNC/C=C/c1ccc(Br)cc1)c1cccc2cnccc12 | 4 | 4 | 4 | 4 | 26 | 4 | 139 | 132 |  |  |  |  |  |  |  |  |  |  |  | 
10 | COc1cc2nccc(Oc3ccc(NC(=O)Nc4cc(C)on4)c(Cl)c3)c2cc1OC | 101 | 97 | 105 |  | 97 | 108 |  | 103 | 99 | 70 | 2 | -3 |  |  |  |  | 107 | 105 |  | 
11 | CSc1nc(-c2ccc(F)cc2)c(-c2ccnc(NC(C)c3ccccc3)c2)[nH]1 (configuration not stated) | 85 | 86 |  | 84 |  | 94 |  |  |  |  | 90 | 94 |  |  | 85 | 53 |  |  |  | 
12 | Nc1n[nH]c2nc3ccccc3nc12 |  | 88 |  | 59 |  | 74 | 130 | 93 | 95 |  | 98 | 92 |  |  | 124 | 87 | 95 | 86 | 91 | 78
13 | O=C1C(Cl)=C(N2C(=O)CCC2=O)C(=O)c2ccccc21 | 95 | 96 | 101 | 88 | 86 | 79 | 131 | 99 |  | 98 | 88 | 96 |  |  | 84 | 82 | 84 | 84 | 74 | 85
14 | c1ccc(-c2cnc(Nc3ccc(OCCN4CCCC4)cc3)s2)cc1 | 122 | 136 | 70 | 77 | 102 | 100 | 111 | 105 | 120 | 111 | 72 | 16 |  | 54 | 113 | 104 |  |  |  | 
15 | O=C1Nc2ccc(Cl)cc2/C1=C/c1cc(Cl)c(O)c(Cl)c1 | 84 | 79 | 79 | 44 | 99 | 94 | 17 | 3 | 95 | 17 | 56 | 5 | 94 | 83 | 24 | 5 | 77 | 30 | 83 | 62
16 | CC(C)c1nn(-c2c(Cl)cccc2Cl)c2nc(Cc3ccc(OCCO)cc3)[nH]c(=O)c12 | 103 | 102 | 91 | 48 | 89 | 91 | 131 | 103 |  | 73 | 72 | 35 |  | 93 | 104 | 82 | 93 | 92 | 83 | 81
17 | O=C(O)/C=C/c1cc(Br)c(Br)c(Br)c1Br | 94 | 65 | 82 | 32 |  | 38 | 28 | 1 | 83 | 28 | 102 | 86 | 109 | 63 | 49 | 6 | 78 | 39 | 73 | 22
18 | Nc1ncnc2c1c(-c1ccc(Oc3ccccc3)cc1)cn2C1CCCC1 | 102 | 96 | 82 | 72 | 87 | 100 | 106 |  | 90 | 46 | 2 | 2 | 97 | 95 | 103 | 88 | 88 | 88 | 83 | 50
19 | CC(C)(C)n1nc(Cc2cccc3ccccc23)c2c(N)ncnc21 | 109 | 97 | 86 | 95 |  |  | 114 |  | 75 | 33 | 26 | 0 | 98 | 109 | 77 | 106 | 96 | 95 | 99 | 75
20 | O=c1cc(N2CCNCC2)oc2c(-c3ccccc3)cccc12 |  |  | 84 | 81 | 105 | 101 | 100 |  | 93 | 99 |  | 104 | 84 | 92 | 84 | 54 | 88 | 76 | 82 | 55
21 | COc1ccc2c(c1)c(C1=C(c3c[nH]c4ccccc34)C(=O)NC1=O)cn2CCCN(C)C |  | 28 | 64 | 22 | 68 | 25 | 36 | 9 |  |  | 97 |  |  |  | 11 | 1 | 57 | 17 |  | 
22 | Nc1ncnc2[nH]nc(Nc3ccc(F)cc3)c12 | 100 | 79 | 95 | 79 | 107 | 80 | 133 | 99 | 109 | 91 |  | 38 | 102 | 99 | 115 | 53 |  | 69 |  | 77
23 | COc1ccc(-c2cnc3c(-c4ccsc4)cnn3c2)cc1 | 88 | 90 | 99 | 99 | 95 | 130 |  |  | 93 | 84 |  |  |  |  | 76 | 70 |  |  | 95 | 71
24 | NC(=O)Nc1sc(-c2ccc(F)cc2)cc1C(N)=O | 87 | 73 | 84 | 43 | 82 | 27 | 93 | 60 | 96 | 58 | 63 | 19 | 105 | 69 | 95 | 43 |  |  |  | 
25 | O=S(=O)(c1cccc2cnccc12)N1CCCNCC1 | 57 | 17 | 68 | 15 | 56 | 10 | 138 |  |  |  |  |  |  |  |  |  |  |  |  | 
26 | O=C1Nc2ccccc2/C1=C\c1c(Cl)[nH]c2ccccc12 |  | 84 |  | 72 |  |  | 73 | 16 |  |  | 83 | 73 | 87 | 87 |  | 26 |  |  | 86 | 75
